Source: PubChem BioAssay AID493030 (The Scripps Research Institute Molecular Screening Center, 2011)
The whole screen tested about 2,300 compounds, of which about 1,500 (65%) were called active.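 How the source made its calls: active means mean inhibition over three repeats above a set limit taken from the earlier primary screen (cut at about 30% in these data); inactive means the rest.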 The set was probably picked from earlier hits. A selection follows.

The compounds below were run against Platelet-activating factor acetylhydrolase 2, cytoplasmic (Homo sapiens) (UniProt Q99487) (assay: inhibition of cytoplasmic PAF acetylhydrolase 2 – biochemical, fluorescence polarization, human, confirmation (AID 493030;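 further: inhibitor blocks binding of rhodamine activity probe so polarization falls; 0% = enzyme with DMSO and 100% = wells lacking PAFAH2 protein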)). Conditions: recombinant PAFAH2, FP-rhodamine activity probe, at 3.39 µM, hits give high values.

Compound	inhibition
NC(=O)Nc1ccc(C(=O)OCC(=O)NC2CCCc3ccccc32)cc1 (stereo not drawn)	67.4% (active)
Cc1cccc(/C=N/NC(=O)CNc2cccc3ccccc23)n1	30.5% (active)
O=c1oc(-c2ccco2)nc2sc3c(c12)CCCCC3	34.2% (active)
CN(C)S(=O)(=O)c1cccc(NC(=O)COC(=O)/C=C/c2cccs2)c1	58.5% (active)
COc1cc(/C=C/C(=O)OCC(=O)NCCCc2ccccc2)ccc1O	35.2% (active)
Cc1ccc(Cl)cc1NC(=O)COC(=O)C1CCCCC1	17.7% (inactive)
O=C(Nc1nnc(SCc2c(Cl)cccc2Cl)s1)C1CCCO1 (stereo not drawn)	24% (inactive)
COc1ccc(C(=O)O/N=C(\N)Cc2ccc(Cl)cc2Cl)cc1OC	80.9% (active)
Cc1c(Cl)cnc(NC(=O)COC(=O)C2CCCC2)c1Cl	15.8% (inactive)
O=C(COC(=O)c1ccc2c(c1)OCCO2)NCc1ccccc1Cl	78.9% (active)
CC(=O)Oc1ccc(-c2nc3c(C)cccc3c(=O)o2)cc1	23.6% (inactive)
CCC(C)(C)c1ccc(Oc2ccc(NC(=O)COC(=O)C3=COCCO3)cc2)cc1	61.5% (active)
CCS(=O)(=O)c1ccc(O)c(NC(=O)COc2ccc(Cl)cc2)c1	60.8% (active)
O=C(COC(=O)c1ccc2ncsc2c1)Nc1ccc(Cl)cc1	76.2% (active)
CC(=O)c1c(C)[nH]c(C(=O)OCC(=O)NCCC(C)C)c1C	22.4% (inactive)
COc1cc(/C=C/C(=O)OCC(=O)Nc2cccc(Oc3ccccc3)c2)ccc1O	61.8% (active)
O=C(COC(=O)/C=C/c1ccc(Br)o1)Nc1cccc(S(=O)(=O)N2CCOCC2)c1	26.4% (inactive)
COc1ccc(/C=C/C(=O)OCC(=O)NCc2cccs2)cc1OC	56.9% (active)
Cc1ccc(NC(=O)COC(=O)C2CC2)cc1S(=O)(=O)N1CCOCC1	61.3% (active)
COc1ccc(C(=O)OCC(=O)Nc2cccc(C(C)=O)c2)cc1OC	79% (active)
Cc1cc(C(=O)COC(=O)C2CC2)c(C)n1-c1ccc(F)cc1	36.1% (active)
Cn1cccc1C(=O)OCC(=O)c1ccc(Br)s1	21% (inactive)
COc1ccc(C(=O)OCC(=O)c2ccc(Cl)s2)c(OC)c1OC	73.5% (active)
O=C(COC(=O)/C=C/c1ccc(OC(F)F)cc1)NC1CCCCC1	62.1% (active)
Cc1ccc(-c2nc3c(cnn3-c3ccccc3)c(=O)o2)cc1	44% (active)

Compound	inhibition
Cc1cc(C(=O)OCC(=O)Nc2ccccc2Cl)c(C)o1	31.5% (active)
O=c1[nH]n(-c2ccc([N+](=O)[O-])cc2)c(=O)c2ccccc12	32.6% (active)
CC(C)c1ccc(NC(=O)COC(=O)c2ccc(CN3CCCC3=O)cc2)cc1	66.8% (active)
CC(=O)Nc1ccc(NC(=O)COC(=O)c2ccccc2C(=O)c2ccccc2)cc1	18.4% (inactive)
C=CCOc1ccc(/C=C/C(=O)OCC(=O)NC(C)c2ccc(F)cc2)cc1 (stereo not drawn)	32.5% (active)
Cc1ccc(S(=O)(=O)N(C)C)cc1NC(=O)COC(=O)/C=C/c1cccs1	51.7% (active)
CCOC(=O)CCCN1CC(O)=C(c2nc3ccccc3s2)C1=N	28.1% (inactive)
O=C(COC(=O)/C=C/c1ccc(S(=O)(=O)N2CCCCCC2)cc1)NCc1ccccc1Cl	24.4% (inactive)
CCC1OC(c2ccc([N+](=O)[O-])cc2)=Nc2ccccc21 (stereo not drawn)	13.7% (inactive)
CC(C)CNC(=O)COC(=O)/C=C/c1ccco1	70.3% (active)
CCn1c(/C=N/NC(=O)c2ccc(OC)cc2)nc2ccccc21	6.41% (inactive)
CC(C)COC(=O)n1c(=O)oc2ccc(S(=O)(=O)N3CCCCC3)cc21	69.2% (active)
Cc1ccc2c(c1)C1CN(C)CCC1N2C(=O)c1ccccc1NS(=O)(=O)c1ccc(F)cc1C (stereo not drawn)	34.1% (active)
CC1=NN(c2ccc(Cl)c(C(=O)O)c2)C(=O)/C1=C/c1ccc(-c2ccccc2[N+](=O)[O-])o1	27.5% (inactive)
N#Cc1ccccc1Sc1ccccc1C(=O)OCC(=O)NC1CCCCC1	21.3% (inactive)
O=C(NNC(=O)c1ccccc1O)c1ccccc1O	20.3% (inactive)
O=C(Nc1nnc(SCc2c(Cl)cccc2Cl)s1)c1cccc([N+](=O)[O-])c1	52% (active)
O=C(c1cccnc1)N(c1cc2sc(=O)oc2c2ccccc12)S(=O)(=O)c1ccccc1	25% (inactive)
CC1CC1C(=O)OCC(=O)Nc1cccc(F)c1 (stereo not drawn)	83.6% (active)
COc1ccccc1CNC(=O)COC(=O)c1cccs1	41.8% (active)
O=C(COC(=O)c1ccccc1SCC(=O)N1CCCC1)Nc1ccccc1OC(F)F	25.9% (inactive)
O=C(COC(=O)c1cccs1)Nc1ccccc1Cl	55.6% (active)
O=C(COC(=O)c1ccc2c(c1)OCCO2)NCc1ccccc1	45.8% (active)
Cc1cccc(C(=O)OCC(=O)Nc2ccc(F)cc2)c1	81.4% (active)
O=C(Cc1ccc(S(=O)(=O)N2CCOCC2)s1)NCCOc1ccccc1F	30.5% (active)

Compound	inhibition
CCc1c(SCCC(=O)O)nc2ccccc2c1C	-1.24% (inactive)
COc1ccc(S(=O)(=O)N2CCOCC2)cc1NC(=O)CC1CC2CCC1C2 (stereo not drawn)	60.8% (active)
O=C(COC(=O)C12CC3CC(CC(O)(C3)C1)C2)NC12CC3CC(CC(C3)C1)C2	77.7% (active)
COc1ccc(S(=O)(=O)N2CCOCC2)cc1NC(=O)Cc1c(F)cccc1Cl	24.1% (inactive)
COc1ccc(C(=O)OCC(=O)NCCCc2ccccc2)cc1OC	53.5% (active)
COc1ccc(C(=O)ON=C2c3ccccc3-c3ccccc32)cc1OC	68.7% (active)
C=CCOc1ccc(/C=C/C(=O)OCC(=O)NC2CCCCCC2)cc1	77.1% (active)
O=C(COC(=O)c1ccc([N+](=O)[O-])o1)NC12CC3CC(CC(C3)C1)C2	46.4% (active)
COc1ccc(C(=O)OCC(=O)NCC2CCCCC2)cc1S(=O)(=O)N1CCCc2ccccc21	60.8% (active)
COc1ccccc1Nc1nc(N)nc(CSC(=S)N2CCOCC2)n1	26.7% (inactive)
Cc1ccc(C(=O)OCC(=O)Nc2ccc(Cl)cn2)cc1S(=O)(=O)N1CCOCC1	54.4% (active)
O=C(OCc1nc2ccccc2[nH]1)C1CCCCC1	51.7% (active)
CC(C)(C)c1csc(NC2=NS(=O)(=O)c3ccccc32)n1	29.4% (inactive)
COc1cc(NC(=O)COC(=O)c2ccc([N+](=O)[O-])s2)cc(OC)c1OC	35.9% (active)
Oc1oc(-c2ccccc2Br)nc1/C=N/c1ccccn1	52.6% (active)
COCCNC(=O)/C(C#N)=C/c1cccc(OCc2ccccc2)c1	12% (inactive)
C/C=C/C=C/C(=O)OCC(=O)Nc1ccc(Cl)cc1	82.9% (active)
Nc1ccc(C(=O)OCC(=O)NC2CCCc3ccccc32)cc1[N+](=O)[O-] (stereo not drawn)	52.2% (active)
O=C(COC(=O)c1ccccc1Cl)NC1CCCCCCC1	70.3% (active)
Cc1ccc(NC(=O)COC(=O)C2C3CC4OC(=O)C2C4C3)cc1Cl (stereo not drawn)	76% (active)
COc1ccc(OC)c(/C=C/C(=O)OCC(=O)Nc2ccc3c(c2)OCCO3)c1	48.2% (active)
Cc1cc(C(=O)OCC(=O)Nc2ccc(F)c(F)c2)c(C)o1	74.4% (active)
CCOc1ncccc1C(=O)OCC(=O)Nc1cccc(S(=O)(=O)N2CCCCCC2)c1	57.6% (active)
O=c1oc(/C=C/c2ccccc2)nc2ccccc12	79.7% (active)
CC(=O)Nc1ccc(C(=O)OCC(=O)Nc2ccc([N+](=O)[O-])cc2C(F)(F)F)cc1	34.5% (active)

Compound	inhibition
CCC(C)c1ccc(NC(=O)COC(=O)C2CCCC2)cc1 (stereo not drawn)	21.6% (inactive)
COc1ccc(/C=C/C(=O)OCC(=O)NC2CCCCCC2)cc1OC	79.4% (active)
Cc1oc2cc(Br)c(O)c(Br)c2c1C(=O)c1ccccc1	49.5% (active)
CCc1ccc(C(=O)OCC(=O)NCC(F)(F)F)cc1	51.9% (active)
O=C(Nc1nnc(SCc2ccccc2Cl)s1)c1cccc([N+](=O)[O-])c1	22.6% (inactive)
Cc1cc(C(=O)NNC(=O)c2ccccc2O)c(C)o1	23.2% (inactive)
COc1cccc(NC(=O)COC(=O)/C=C/c2ccco2)c1	77.9% (active)
COc1ccccc1CNC(=O)COC(=O)c1sc(C)nc1C	21% (inactive)
O=C(COC(=O)C1CCCCC1)Nc1ccc([N+](=O)[O-])cc1	40.8% (active)
CC(C)(C)c1ccc(/C=C2\Oc3c(ccc(O)c3CN3CCN(CCO)CC3)C2=O)cc1	66.7% (active)
CC(NC(=O)COC(=O)c1ccc2c(c1)OCO2)c1ccccc1 (stereo not drawn)	45.8% (active)
O=C(O)c1ccccc1N=N/C(=N/Nc1cc(S(=O)(=O)O)ccc1O)c1ccccc1	8.84% (inactive)
O=C(COC(=O)c1cccc(Cl)c1)NC1CCCCCCC1	67.1% (active)
Oc1c(Cl)cc(Cl)c(Cl)c1Cc1c(O)c(Cl)cc(Cl)c1Cl	23.1% (inactive)
COc1cc(C(=O)OCC(=O)NC23CC4CC(CC(C4)C2)C3)cc(OC)c1OC	67.7% (active)
COCC1CCN(C(=O)c2ccc3oc(Cc4ccccc4)nc3c2)C1 (stereo not drawn)	40.8% (active)
CCc1ccc(C(=O)OCC(=O)Nc2cccc(S(=O)(=O)NC3=NCCCCC3)c2)cc1	51.8% (active)
O=C(COC(=O)c1n[nH]c2ccccc12)Nc1ccccc1Br	38.6% (active)
Cc1ccc(/C=C/C(=O)OCC(=O)Nc2cccnc2Cl)cc1	23.7% (inactive)
O=C(COC(=O)c1ccccc1SCC(=O)NC1CCCCC1)NC1CCCCC1	73.7% (active)
COc1ccc(NC(=O)CC(NC(C)c2ccccc2)C(=O)O)cc1 (stereo not drawn)	1.53% (inactive)
Cc1cc(NC(=O)COC(=O)/C=C/c2ccc(C)o2)no1	14.1% (inactive)
CCN(CC)c1ccc(C(=O)OCC(=O)c2ccco2)cc1	40.6% (active)
